Assay [1] in a line: Nuclear factor erythroid 2-related factor 2/antioxidant responsive element (Nrf2/ARE) small molecule agonists: qHTS cell viability counter screen in human keratinocytes (AID 1919968; active = well fitted curve in the direction sought with a large enough effect in the repeat runs; an effect the other way counts as inactive or inconclusive; also: nearly all actives have a fitted effect of over 55% in size). The method in brief: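 Cytotoxicity was multiplexed with the Nrf2/ARE luciferase assay in the same wells. Stably transfected HaCaT keratinocytes were treated with test compounds for 23 h at 37 C. Cell viability was then measured by CellTiter-Fluor fluorescence.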
(Quantitative high-throughput screening tests each substance at several concentrations.)

Assay [2] in a line: Nuclear factor erythroid 2-related factor 2/antioxidant responsive element (Nrf2/ARE) small molecule agonists: luciferase reporter gene qHTS assay in human keratinocytes (AID 1919969). Also: nearly all actives have a fitted effect of over 35% in size. Also: potency is read from the fitted curve at half-maximal effect. In general terms: Reporter assays use an easily measured gene product as a stand-in for the process of interest.
For assay [3], the target named is Gonadotropin-releasing hormone receptor (Homo sapiens) (UniProt P30968). Put plainly: Human gonadotropin-releasing hormone receptor (GnRHR) small molecule agonists, calcium flux assay in GnRHR-HEK293 cells (AID 1920063). Also: nearly all actives have a fitted effect of over 35% in size. An outline of the steps: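 Agonist activity was measured as intracellular calcium flux in HEK293 cells engineered to stably express human GnRHR. After dye loading for 1 hour at 37 C, compounds in DMSO were added and fluorescence was followed for 3 minutes.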

The target in assay [4] is KiSS-1 receptor (Homo sapiens) (UniProt Q969F8). The experiment in a line: Human kisspeptin (KISS1R) small molecule agonists, calcium flux assay in KISS1R-HEK293 cells (AID 1920064; active = well fitted curve in the direction sought with a large enough effect in the repeat runs; an effect the other way counts as inactive or inconclusive). The method in brief:
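Agonist activity is monitored as intracellular calcium rise in engineered HEK293 cells carrying human KISS1R. Cells are dye-loaded for 1 h at 37 C before compound addition, and fluorescence is recorded for 3 min.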

A short description of assay [5]: G protein-coupled receptor (GPCR) small molecule agonists, calcium flux assay: HEK293 wild type cell line counter screen (AID 1920065). The method in brief: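 Seed cells, incubate 18 h (37 C, 5% CO2); add calcium dye, 1 h at 37 C; pin-transfer compounds, ATP control or DMSO; read fluorescence 480/540 nm each second for 3 min.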
(In general: Calcium flux is commonly read through the fluorescence of an indicator in the cells.)

Assay [6] in a line: p53 small molecule agonists, cell-based qHTS assay with human liver microsomes (AID 1963577).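 Also: p53 response element beta-lactamase reporter cells with liver microsomes plus NADPH.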 The method in brief: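 16 h, 37 C exposure of p53RE-bla cells to compounds with human liver microsomes and NADPH (0.5 mg/mL final each); detection via LiveBLAzer mixture, 2 h dark at room temperature.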
A short description of assay [7]: p53 small molecule agonists, cell-based qHTS assay with rat liver microsomes (AID 1963578). The method in brief:
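With rat liver microsomes and NADPH present (0.5 mg/mL final each), p53RE-bla cells are treated with compound for 16 h at 37 C. LiveBLAzer detection mixture is then applied for 2 h at room temperature in the dark.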

Assay [8] is described as follows: p53 small molecule agonists, cell-based qHTS assay with human liver microsomes: qHTS cell viability counter screen (AID 1963579). Also: nearly all actives have a fitted effect of over 45% in size. The method in brief:
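In this multiplexed counter screen, the reporter plates were subsequently treated with CellTiter-Glo so that cell viability, reflected by luminescence, could be recorded for p53RE-bla cells dosed 16 h with compounds under microsomal activation (HLM and NADPH).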

Assay [9] can be described thus: p53 small molecule agonists, cell-based qHTS assay with rat liver microsomes: qHTS cell viability counter screen (AID 1963580). Also: nearly all actives have a fitted effect of over 45% in size. The method in brief: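 Luminescent ATP readout (CellTiter-Glo, 30 min at room temperature) reports viability of p53RE-bla HCT-116 cells after 16 h at 37 C with test compounds under metabolic activation by rat liver microsomes and NADPH at 0.5 mg/mL final each.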

A short description of assay [10]: p53 small molecule agonists, cell-based qHTS assay: qHTS cell viability counter screen (AID 1963581). Also: nearly all actives have a fitted effect of over 45% in size. An outline of the steps: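 Viability was counter-screened in parallel with the p53 agonist reporter by measuring intracellular ATP luminescence in the same HCT-116 p53RE-bla wells after 16 h compound treatment at 37 C.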
Assay [11] has as its target 5-hydroxytryptamine receptor 2A (Homo sapiens) (UniProt P28223). Put plainly: 5-hydroxytryptamine receptor 2A (HTR2A) small molecule agonists, cell-based qHTS assay (AID 1963587). Also: nearly all actives have a fitted effect of over 30% in size. An outline of the steps: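 HTR2A-CHO cells, plated 18 h at 37 C/5% CO2, dye-loaded 1 h at 37 C; compounds in DMSO added by pin tool (agonist mode). Intracellular calcium flux read as kinetic fluorescence on FDSS over 2 min at 1 s intervals.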

For assay [12], the target named is Muscarinic acetylcholine receptor M1 (Homo sapiens) (UniProt P11229). The experiment in a line: Cholinergic receptor muscarinic 1 (CHRM1) small molecule antagonists, cell-based qHTS assay (AID 1963588). Also: nearly all actives have a fitted effect of over 40% in size. Also: potency is read from the fitted curve at half-maximal effect. An outline of the steps:
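Compounds were tested at 15 concentrations in three independent runs. Dye-loaded CHRM1-CHO cells were exposed 5 min at room temperature before stimulation by acetylcholine added at 50nM. Intracellular calcium was read kinetically on FDSS for 3 min.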

Assay [13] shares this target. The experiment in a line: Cholinergic receptor muscarinic 1 (CHRM1) small molecule agonists, cell-based qHTS assay (AID 1963589). Also: nearly all actives have a fitted effect of over 35% in size. The method in brief:
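Cells were plated and incubated 18 h at 37 C/5% CO2, loaded with calcium dye for 1 h at 37 C, then treated with compounds in DMSO. Fluorescence was recorded kinetically at 1 sec intervals.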

The target of assay [14] is D(2) dopamine receptor (Homo sapiens) (UniProt P14416). The experiment in a line: Dopamine D2 receptor (DRD2) small molecule agonists, cell-based qHTS assay (AID 1963594). Also: nearly all actives have a fitted effect of over 35% in size. An outline of the steps:
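HEK293 cells stably expressing DRD2 were cultured 24 h at 37 C, then given Ro20-1724 (0.1 mM final) and compounds for 10 min at room temperature. NKH477 (200nM) was then added for 30 min. cAMP was read by HTRF.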

Assay [15] shares this target. The experiment in a line: Dopamine D2 receptor (DRD2) small molecule antagonists, cell-based qHTS assay (AID 1963595; active = well fitted inhibition curve with a large enough effect in the signal ratio in the repeat runs, with a control signal flat; the % refers to the signal ratio; also: potency is read from the fitted curve at half-maximal effect). An outline of the steps:
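Cells were plated and grown for 24 h at 37 °C. Ro20-1724 (0.1 mM final) went in first, then compound for 10 min. NKH477 (200 nM) with quinpirole (12 nM) followed for 30 min at RT, then HTRF detection reagents for 1 h.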

Assay [16] can be described thus: p53 small molecule agonists, cell-based qHTS assay (AID 1963582; active = well fitted activation curve with a large enough effect in the signal ratio in the repeat runs, not every such curve was filed as active; the % refers to the signal ratio). The method in brief:
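Cells carrying a p53-responsive bla reporter are treated with test compounds for 16 h at 37 C; beta-lactamase activity is then detected with LiveBLAzer B/G FRET substrate after 2 h at room temperature.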

In assay [17] the target is 5-hydroxytryptamine receptor 2A (Homo sapiens) (UniProt P28223). The experiment in a line: 5-hydroxytryptamine receptor 2A (HTR2A) small molecule antagonists, cell-based qHTS assay (AID 1963586). Also: nearly all actives have a fitted effect of over 45% in size. An outline of the steps:
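CHO cells stably expressing human HTR2A were plated for 18 h at 37 C, then loaded with calcium dye for 1 h. Compounds were preincubated 5 min at room temperature before DOI (4 nM solution) was added. Kinetic fluorescence was read for 3 min.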

Assay [18] is described as follows: cAMP Responsive Elements (CRE) small molecule agonists, cell-based qHTS assay (AID 1963590). An outline of the steps:
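Cells carrying a CRE-driven beta-lactamase reporter (HEK 293T) are seeded, incubated overnight (18 h), and treated with test compounds for 3 h at 37 C; reporter activity is then detected with a FRET substrate after 2 h at room temperature.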

A short description of assay [19]: cAMP Responsive Elements (CRE) small molecule antagonists, cell-based qHTS assay (AID 1963591; active = well fitted inhibition curve with a large enough effect in the signal ratio in the repeat runs, not every such curve was filed as active; the % refers to the signal ratio). The method in brief:
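Cells (CRE-bla HEK 293T, DMEM with 10% dialyzed FBS and 25 mM HEPES) are seeded and incubated 18 h. Compounds are added with NKH477 agonist at 0.25 uM final for 3 h, then FRET substrate for 2 h.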

Assay [20] deals with Beta-2 adrenergic receptor (Homo sapiens) (UniProt P07550). The experiment in a line: Adrenergic beta2 receptor (ADRB2) small molecule antagonists, cell-based qHTS assay (AID 1963592). Also: series mostly up to about 92 µM; nearly all actives have a fitted effect of over 50% in size. The method in brief:
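Assay format: CHO-ADRB2 cells, 18-20hr seeding at 37C/5% CO2, then compound plus 1nM isoproterenol agonist mix for 0.5hr RT. Homogeneous time-resolved fluorescence cAMP detection after 1hr, expressed as 665/615 nm ratio.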

Each structure is given as a SMILES string. Inconclusive results are not listed. Calls of active or inactive are those of the source. Unless noted, calls follow the shape of the full dose curve.

D(2) dopamine receptor (Homo sapiens), sequence (P14416 whole entry, looked up): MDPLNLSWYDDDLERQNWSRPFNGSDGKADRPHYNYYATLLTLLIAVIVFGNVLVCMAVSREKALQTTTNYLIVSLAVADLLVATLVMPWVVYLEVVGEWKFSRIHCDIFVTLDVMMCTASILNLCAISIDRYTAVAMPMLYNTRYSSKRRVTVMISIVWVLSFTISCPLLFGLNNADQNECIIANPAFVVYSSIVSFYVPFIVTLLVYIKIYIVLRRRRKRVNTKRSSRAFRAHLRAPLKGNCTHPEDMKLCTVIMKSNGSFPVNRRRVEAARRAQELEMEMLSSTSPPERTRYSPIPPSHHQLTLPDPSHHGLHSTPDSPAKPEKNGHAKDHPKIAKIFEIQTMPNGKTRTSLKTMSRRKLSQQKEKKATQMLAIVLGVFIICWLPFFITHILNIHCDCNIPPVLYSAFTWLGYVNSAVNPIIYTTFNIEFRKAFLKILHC
5-hydroxytryptamine receptor 2A (Homo sapiens), sequence (P28223 whole entry, looked up): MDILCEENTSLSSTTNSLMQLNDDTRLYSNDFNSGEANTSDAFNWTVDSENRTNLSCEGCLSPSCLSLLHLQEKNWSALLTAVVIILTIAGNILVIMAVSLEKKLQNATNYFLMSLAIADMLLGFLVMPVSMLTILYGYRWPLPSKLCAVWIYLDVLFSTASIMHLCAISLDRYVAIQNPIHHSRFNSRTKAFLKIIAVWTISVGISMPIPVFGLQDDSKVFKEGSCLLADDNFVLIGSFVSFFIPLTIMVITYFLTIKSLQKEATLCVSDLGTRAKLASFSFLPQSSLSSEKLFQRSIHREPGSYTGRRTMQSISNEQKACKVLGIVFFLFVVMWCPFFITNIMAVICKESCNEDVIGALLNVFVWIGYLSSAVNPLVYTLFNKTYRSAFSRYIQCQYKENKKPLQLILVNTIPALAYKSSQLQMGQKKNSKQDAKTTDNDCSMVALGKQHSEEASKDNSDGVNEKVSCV
Beta-2 adrenergic receptor (Homo sapiens), sequence (P07550 whole entry, looked up): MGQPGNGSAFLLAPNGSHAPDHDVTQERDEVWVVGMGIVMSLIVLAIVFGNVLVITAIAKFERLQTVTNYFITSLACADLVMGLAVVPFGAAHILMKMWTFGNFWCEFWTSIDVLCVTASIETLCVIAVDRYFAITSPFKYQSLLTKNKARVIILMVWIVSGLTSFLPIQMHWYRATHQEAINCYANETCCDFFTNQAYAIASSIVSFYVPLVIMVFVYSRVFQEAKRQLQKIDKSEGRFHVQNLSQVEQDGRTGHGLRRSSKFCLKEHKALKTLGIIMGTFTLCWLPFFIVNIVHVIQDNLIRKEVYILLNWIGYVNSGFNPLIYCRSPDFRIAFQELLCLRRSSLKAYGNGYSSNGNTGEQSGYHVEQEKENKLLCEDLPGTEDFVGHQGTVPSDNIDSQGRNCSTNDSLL
Muscarinic acetylcholine receptor M1 (Homo sapiens), sequence (P11229 whole entry, looked up): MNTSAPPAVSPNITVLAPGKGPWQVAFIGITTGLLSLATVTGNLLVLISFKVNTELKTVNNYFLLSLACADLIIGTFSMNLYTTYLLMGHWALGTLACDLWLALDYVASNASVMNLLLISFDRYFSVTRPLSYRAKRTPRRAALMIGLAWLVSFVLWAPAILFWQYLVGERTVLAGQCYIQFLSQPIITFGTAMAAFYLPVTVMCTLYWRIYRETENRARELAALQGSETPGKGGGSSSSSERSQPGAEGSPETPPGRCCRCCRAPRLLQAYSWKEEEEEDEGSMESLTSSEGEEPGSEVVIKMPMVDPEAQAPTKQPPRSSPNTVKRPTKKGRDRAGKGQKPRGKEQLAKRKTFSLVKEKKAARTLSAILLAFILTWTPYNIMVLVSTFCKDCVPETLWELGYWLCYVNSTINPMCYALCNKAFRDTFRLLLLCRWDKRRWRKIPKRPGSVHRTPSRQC
KiSS-1 receptor (Homo sapiens), sequence (Q969F8 whole entry, looked up): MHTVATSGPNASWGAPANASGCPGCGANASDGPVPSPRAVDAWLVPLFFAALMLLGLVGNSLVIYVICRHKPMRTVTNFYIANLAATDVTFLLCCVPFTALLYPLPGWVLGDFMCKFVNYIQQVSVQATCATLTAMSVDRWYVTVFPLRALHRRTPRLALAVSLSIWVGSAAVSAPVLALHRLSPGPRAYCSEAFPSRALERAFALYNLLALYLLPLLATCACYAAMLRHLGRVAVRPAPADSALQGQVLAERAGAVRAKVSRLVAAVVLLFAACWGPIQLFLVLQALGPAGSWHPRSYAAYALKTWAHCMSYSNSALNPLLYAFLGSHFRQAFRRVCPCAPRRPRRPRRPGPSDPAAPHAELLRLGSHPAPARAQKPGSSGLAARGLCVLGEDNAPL
Gonadotropin-releasing hormone receptor (Homo sapiens), sequence (P30968 whole entry, looked up): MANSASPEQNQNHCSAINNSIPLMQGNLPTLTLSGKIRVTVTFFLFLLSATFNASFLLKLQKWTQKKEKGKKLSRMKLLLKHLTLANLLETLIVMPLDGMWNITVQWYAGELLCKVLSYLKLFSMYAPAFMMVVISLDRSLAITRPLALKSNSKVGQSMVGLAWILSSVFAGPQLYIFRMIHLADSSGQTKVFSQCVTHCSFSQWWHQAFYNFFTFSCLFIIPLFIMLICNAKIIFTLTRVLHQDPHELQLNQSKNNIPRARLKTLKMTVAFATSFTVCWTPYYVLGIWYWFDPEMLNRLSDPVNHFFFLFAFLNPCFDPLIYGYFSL

With `O=C(NC(=O)c1c(F)cccc1F)Nc1ccc(Oc2ccc(C(F)(F)F)cc2Cl)cc1F`, the Potency result in [1], in assay [2], in assay [3], in assay [4], in [5] and in assay [6] was “inactive” in each case. For the same compound, the Potency entry in assay [7], in [8], in [9], in [10], in assay [11] and in assay [12] was “inactive” each time. The Potency entry in assay [13] and in assay [14] was “inactive” in each case.

In the case of `CC(Oc1ccc(Oc2ncc(C(F)(F)F)cc2Cl)cc1)C(=O)O` (configuration not stated), the Potency entry in assay [1], in [2], in assay [3], in [4], in assay [5] and in [6] was “inactive” throughout. For the same compound, the Potency entry in assay [7], in [8], in assay [9], in assay [10], in [11] and in [13] was “inactive” each time. In addition, the Potency entry in assay [14] and in assay [15] was “inactive” each time.

`CC(CCc1ccccc1)NC(C)C(O)c1ccc(O)cc1` (configuration not stated): the Potency entry in assay [1], in assay [2], in assay [3], in assay [4], in assay [5] and in assay [6] was “inactive” throughout. Also, the Potency entry in [7], in assay [8], in assay [9], in assay [16], in assay [17] and in assay [11] was “inactive” each time. The Potency entry in [12], in [13], in assay [18], in assay [19] and in assay [20] was “inactive” throughout. Also, the Potency in assay [15] is 16.8 µM (active).

`C=CCC1=C(C)[C@@H](OC(=O)[C@@H]2[C@@H](C=C(C)C)C2(C)C)CC1=O`: the Potency entry in assay [1], in [3], in assay [4], in assay [5], in [6] and in assay [7] was “inactive” throughout. For the same compound, the Potency result in [8], in [9], in [17], in assay [11], in assay [13] and in [14] was “inactive” in each case. Moreover, the Potency was 61.1 µM (active) in [2] and 16.8 µM (active) in [12].

As to `C[N+](C)(C)CCCl`, the Potency result in assay [1], in assay [2], in [3], in assay [4], in assay [5] and in assay [6] was “inactive” each time. For the same compound, the Potency entry in assay [7], in [8], in assay [9], in [16], in assay [17] and in assay [11] was “inactive” in each case. The Potency entry in assay [12], in assay [18], in assay [20], in [14] and in assay [15] was “inactive” throughout.

`CSC1=N[C@@](C)(c2ccccc2)C(=O)N1Nc1ccccc1`: the Potency result in assay [1], in [2], in assay [3], in assay [4], in assay [5] and in assay [6] was “inactive” throughout. Moreover, the Potency entry in assay [7], in [8], in [9], in [17], in assay [11] and in [13] was “inactive” throughout. The Potency entry in assay [18], in assay [14] and in [15] was “inactive” each time.

`Cl/C=C\Cl`: the Potency result in assay [1], in [2], in assay [3], in assay [4], in assay [5] and in assay [6] was “inactive” each time. Also, the Potency entry in assay [7], in assay [8], in [9], in assay [17], in assay [11] and in assay [12] was “inactive” in each case. The Potency result in [13], in [18], in [19], in [20], in assay [14] and in assay [15] was “inactive” throughout.

As to `N#CCCl`, the Potency entry in assay [1], in [2], in assay [3], in assay [4], in [5] and in [6] was “inactive” each time. The Potency entry in [7], in [8], in assay [10], in assay [16], in assay [17] and in [11] was “inactive” in each case. The Potency result in assay [12], in [14] and in [15] was “inactive” in each case.

Take `SCc1ccco1`: the Potency result in [1], in assay [3], in assay [4], in assay [5], in [6] and in assay [7] was “inactive” each time. For the same compound, the Potency result in [8], in assay [9], in [17], in assay [11], in assay [12] and in assay [13] was “inactive” throughout. For the same compound, the Potency entry in assay [18], in [19], in assay [14] and in [15] was “inactive” each time. Moreover, the Potency in assay [2] is 68.6 µM (active).

Regarding `COC(N)=O`, the Potency entry in [1], in assay [2], in [3], in assay [4], in assay [5] and in assay [6] was “inactive” throughout. Also, the Potency result in assay [7], in [8], in [9], in assay [16], in assay [17] and in [11] was “inactive” each time. The Potency result in [12], in assay [13] and in assay [14] was “inactive” each time.

Source of the values: PubChem BioAssay (Tox21).
